Among all 320,000 compounds or so, about 22,000 (6.9%) were called active. Entries that show only a call come without a potency. Inconclusive results (about 27%) are left out. This excerpt belongs to a sample that is enriched for actives. A number with no mark means an inactive call. Calls come from the whole dose curve; as a rule, active = well fitted inhibition curve with a large enough effect; inconclusive = small, poorly fitted or top-dose-only effect, or another doubt; inactive = no such curve, though single readings can be large or run the other way.
assay: Primary qHTS for delayed death inhibitors of the malarial parasite plastid, 96 hour incubation; conditions: P. falciparum luciferase reporter growth; series mostly up to 28.7 µM
How it was run: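 Two parasite generations (96 h, 37 C, 5% CO2) of compound exposure in infected erythrocytes (0.05% parasitemia, 2% hematocrit). Luciferase-reporter P. falciparum; decreased luminescence indicates inhibited growth, aimed at apicoplast-acting delayed death.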
Potency is the fitted concentration of half-maximal effect.

Compound	Potency	activity change, negative = inhibition
O=C(CCNC(=O)c1ccc([N+](=O)[O-])cc1)NC1CCCCC1	inactive	
COc1ccc(NS(=O)(=O)c2ccc(NC(=O)c3ccc(N(C)S(C)(=O)=O)cc3)cc2)cc1	inactive	
COC(=O)C1=C(C)Nc2ncnn2C1c1cccnc1 (stereo not drawn)	inactive	
Cc1cccc(-n2c(N)c(C(=O)N3CCN(C)CC3)sc2=S)c1	inactive	
O=[N+]([O-])c1cc([N+](=O)[O-])c2cccnc2c1O	inactive	
CCC(C)N1C(=O)S/C(=C/c2ccc(Sc3nc4ccccc4[nH]3)o2)C1=O (stereo not drawn)	1.65 µM (active)	
CCNC(=S)N1CCN(C(=O)c2ccco2)CC1	inactive	
C=CCCN(Cc1ccccc1)S(=O)(=O)c1ccccc1Br	inactive	
Cc1cccc(C2C3=C(CCCC3=O)N=C3c4ccccc4C(=O)C32)c1 (stereo not drawn)	inactive	
Cc1ccc(OCC(=O)Nc2ccc(C(=O)O)cc2NC(=O)COc2ccc(C)c(C)c2)cc1C	inactive	
C=CCn1c(COc2ccccc2C)nnc1SCC(=O)O	inactive	
Cc1ccc(S(=O)(=O)c2c[nH]c3ccc(Cl)cc3c2=O)cc1	inactive	
CN(CC(=O)Nc1ccc(F)cc1)CC(=O)N1CCCCC1	inactive	
COc1ccc2nc(SCC(=O)Nc3c(C)cc(C)cc3C)[nH]c2c1	inactive	
Cc1ccc(CNC(=O)c2c(-c3ccccc3)noc2C)cc1	inactive	
O=[N+]([O-])c1ccc2c(c1)C(N1CCOCC1)/C(=C/C1(O)CCCCC1)O2 (stereo not drawn)	1.65 µM (active)	
CN=C1S/C(=C\c2ccc(Sc3ccc(Cl)cc3)o2)C(=O)N1C	inactive	
O=C1/C(=C/c2coc3ccc(O)cc3c2=O)SC(=S)N1c1ccccc1	inactive	
CC1CCN(C(=O)COC(=O)c2cc(=O)[nH]c3ccccc23)CC1	inactive	
CCc1ccc(NC(=O)COC(=O)c2cccs2)cc1	inactive	
CC1(C)CC(N2CCN(C(c3ccccc3)c3ccccc3)CC2)=CC(=[N+]2CCCCC2)C1	0.415 µM (active)	
COc1ccc(NC(=O)CCNS(=O)(=O)c2ccc3c(c2)c(=O)n(C)c(=O)n3C)cc1OC	inactive	
COc1cccc(OC)c1C(=O)Nc1ccc2c(c1)n(C)c(=O)n2C	inactive	
O=C(CNC(=O)c1ccc(Br)o1)NCC1CCCO1 (stereo not drawn)	inactive	
O=C(c1ccco1)N1CCN=C1SCc1cccc(Cl)c1	10.4 µM (active)	
Brc1ccc2ncnc(NCc3cccnc3)c2c1	inactive	

Compound	Potency	activity change, negative = inhibition
O=C(COC(=O)CNS(=O)(=O)c1ccc(F)c(F)c1F)NC1CCCC1	inactive	
Cc1ccnc(NC(=O)CCC(=O)N(CC(=O)NCCc2ccccc2)Cc2cccs2)c1	inactive	
COc1ccc2[nH]c3c(=O)n(Cc4ccco4)cnc3c2c1		6.11% [at 5.75 µM]
Cc1cc(=O)[nH]c2nnnn12	inactive	
O=C1[C@@H]2C(c3cccnc3)=NO[C@@H]2C(=O)N1c1ccc(Cl)cc1Cl	inactive	
CC(NC(=O)Nc1cccc([N+](=O)[O-])c1)c1ccc2c(c1)OCO2 (stereo not drawn)	2.08 µM (active)	
Cc1noc(C)c1C(=O)OCC(=O)N1CCN(S(=O)(=O)c2ccc3ccccc3c2)CC1	inactive	
CCSc1ncnc2c(C#N)c3n(c12)CCCCC3	11.7 µM (active)	
COc1ccc(-c2csc(NC(=O)COC(=O)Cc3ccc(Cl)cc3Cl)n2)cc1	inactive	
CCOC(=O)N1CCN(C(=O)CSc2nnc(-c3c[nH]c4ccccc34)n2CCOC)CC1	inactive	
COc1ccc2c(c1)OC(O)(C(F)(F)C(F)F)CC2=O (stereo not drawn)	0.828 µM (active)	
O=C(OCC(=O)N1CCN(C(=O)c2ccco2)CC1)c1cccc(O)c1	inactive	
CCCNC(=O)c1c(N)n(-c2ccc(S(N)(=O)=O)cc2)c2nc3ccccc3nc12	inactive	
O=C(CCCN1C(=O)/C(=C/c2cccs2)SC1=S)Nc1ccc(O)cc1	inactive	
Nc1nnn(CC(=O)N/N=C/c2ccc(O)cc2)n1	inactive	
CC(C)C(=O)N1c2ccccc2NC2=C(C(=O)CCC2)C1c1ccc(N(C)C)cc1 (stereo not drawn)	2.33 µM (active)	
CC1CCCN(CC(O)COCc2ccccc2)C1 (stereo not drawn)	inactive	
Cn1c(-c2sccc2OCc2cccc(C(F)(F)F)c2)n[nH]c1=S	14.7 µM (active)	
COc1ccc(-c2cc(C(=O)N(C)CC(=O)Nc3ccccc3Cl)c3ccccc3n2)cc1OC	9.28 µM (active)	
O=C(NCCCn1ccnc1)c1cc(-c2ccccc2)on1	inactive	
CC(C)N(Cc1ccccc1)C(=O)COC(=O)c1ccccc1SCC(=O)N1CCCC1	inactive	
CCCCCCC(=O)Nc1nc(C)c(-c2csc(Nc3cc(Cl)ccc3OC)n2)s1	2.62 µM (active)	
O=C(Nc1nc(-c2ccc3c(c2)OCO3)cs1)c1ccncc1	4.15 µM (active)	
COc1ccc2c(C)cc(SCC(=O)NCC3CCCO3)nc2c1 (stereo not drawn)	inactive	
C[C@]12CC[C@@H]3c4ccc(O)cc4C[C@@H](CCCCCCCCCS(=O)CCCC(F)(F)C(F)(F)F)C3[C@@H]1CC[C@@H]2O (stereo partly drawn)	6.01 µM (active)	
O=[N+]([O-])c1cc(S(=O)(=O)NCCc2ccccn2)ccc1Cl	inactive	

Compound	Potency	activity change, negative = inhibition
CCN(c1ccccc1)S(=O)(=O)c1cc2c(cc1C)n(C)c(=O)c(=O)n2C	inactive	
Cc1ccc(CC2CC(=O)N(c3cc(C)ccc3C)C2=O)cc1 (stereo not drawn)	inactive	
COc1ccccc1CN1CCN(C(c2ccccc2)c2ccccc2)CC1	8.28 µM (active)	
CCCCn1c(=S)[nH]c2cc(S(=O)(=O)N3CCCCC3)ccc21	9.28 µM (active)	
CCOCCCNC(=S)N1CCC(NC(=O)C2CCCCC2)CC1	inactive	
CN(C)[C@@H]1C(=O)C(C(N)=O)=C(O)[C@@]2(O)C(=O)C3=C(O)c4c(O)ccc(Cl)c4[C@@H](O)[C@H]3C[C@@H]12	0.37 µM (active)	
Cc1nc2nc(C)c(NS(=O)(=O)c3ccc(C(C)(C)C)cc3)c(=O)n2[nH]1	inactive	
O=C(CCNS(=O)(=O)c1ccc(Br)s1)NCc1ccccc1Cl	inactive	
CCc1nnc(NC(=O)CSCc2cc(=O)n3cc(C)sc3n2)s1	inactive	
Cc1nc(SCC(=O)NC2CCCCC2C)c(C#N)c(C)c1C (stereo not drawn)	inactive	
O=C(COc1ccccc1)Nc1ccc(C(=O)N2CCCC2)cc1	inactive	
CCN(CC)S(=O)(=O)c1ccc(NC(=O)c2cnc(C)cn2)cc1	inactive	
CCCc1cc(=O)oc2c(C)c(O)c(CN3CCCCC3)cc12	2.08 µM (active)	
CC(C)CC(=O)c1c[nH]c(C(=O)NCc2ccccc2)c1	inactive	
O=S(=O)(c1cccc(-c2nnc3n2CCCCC3)c1)N1CCOCC1	inactive	
CCn1nnnc1SCC(=O)Nc1ccc(N(C)C)cc1	inactive	
COc1ccc(OC)c(Nc2nc(-c3ccc(O)c(O)c3)cs2)c1	inactive	
Cc1cc(NC(=O)CSC2=NS(=O)(=O)c3cc(Cl)ccc3N2)no1	inactive	
C=CCn1c(COc2ccccc2F)nnc1SCC(=O)N1CC(=O)Nc2ccccc21	8.28 µM (active)	
COc1ccc(S(=O)(=O)n2nc(C)c(S(=O)(=O)N3CCOCC3)c2C)cc1	inactive	
Cc1cc(C)n(CC(C)NCc2c(C(=O)N3CCOCC3)nc3c(C)cccn23)n1 (stereo not drawn)	inactive	
CCC(C)NC(=O)c1c(N)n(/N=C/c2cccs2)c2nc3ccccc3nc12 (stereo not drawn)	10.4 µM (active)	
COc1cc(C(C(=O)NC2CCCC2)N(Cc2ccccc2)C(=O)c2snc(C(N)=O)c2N)ccc1O (stereo not drawn)	inactive	
NS(=O)(=O)c1ccc(CCNC(=O)CN2C(=O)c3ccccc3S2(=O)=O)cc1	inactive	
COc1cccc(NC(=O)c2ccccc2N(Cc2ccccc2)S(C)(=O)=O)c1	inactive	
Cc1ccc(S(=O)(=O)CC(=O)Nc2sc(C)c(C)c2C(N)=O)cc1	inactive	

Compound	Potency	activity change, negative = inhibition
O=C(COC(=O)C1(c2ccc(F)cc2)CCCC1)N1CCNC1=O	inactive	
CCn1ncc(C2=NOC(C(=O)N3CCN(c4ccccc4)CC3)C2)c1C (stereo not drawn)	inactive	
COc1ccc(-c2cc3ncccc3cn2)cc1	inactive	
CCC(=O)N1CCCc2ccccc21	inactive	
CCCCn1c(N)c(N(CCOC)C(=O)c2cccc(S(=O)(=O)N3CCCCC3)c2)c(=O)[nH]c1=O	inactive	
CCOc1ccc(S(=O)(=O)Nc2ccc(OC)nc2)cc1	inactive	
COc1cc(NC(=O)CN2C(=O)NC(C)(c3ccc(OC(F)F)cc3)C2=O)cc(OC)c1OC (stereo not drawn)	inactive	
Cc1cc(S(=O)(=O)NC2CCCC2)ccc1-n1cnnn1	inactive	
O=C(O)c1cc(S(=O)(=O)NC2CCCc3ccccc32)ccc1O (stereo not drawn)	inactive	
O=C(CN1CCOCC1)N/N=C/c1ccc(-c2ccc(Br)cc2)o1	inactive	
CCCCNC(=O)CCn1c(=O)c2ccccc2n(Cc2cc(C)ccc2C)c1=O	inactive	
CC(Sc1nnc(COc2ccccc2)n1-c1ccccc1)C(=O)O (stereo not drawn)	inactive	
N#Cc1ccc(Cn2cc(C(=O)c3ccco3)c3ccccc32)cc1	inactive	
COC(=O)c1ccc(/C=C2/C(=O)Oc3ccccc32)cc1	inactive	
O=[N+]([O-])c1ccc(N/N=C/c2ccccc2)cc1	inactive	
CS(=O)(=O)N(CC(=O)Nc1ccc(F)cc1)C1CCCCC1	inactive	
CCn1nnnc1SCC(=O)c1ccc(C)cc1C	7.38 µM (active)	
CCn1c(SCC(=O)Nc2ccc(OC)c(OC)c2)nnc1-c1c[nH]c2ccccc12	11.7 µM (active)	
CCCCSc1nc2ccccc2[nH]1	inactive	
O=C(NCCc1ccccn1)c1nc(Cn2cc([N+](=O)[O-])cn2)no1	inactive	
CC1CCCC(C)N1C(=O)CSc1nnnn1C1CCCC1 (stereo not drawn)	inactive	
COc1ccccc1C(=O)N(Cc1ccc(C)o1)C1CCS(=O)(=O)C1 (stereo not drawn)	inactive	
CC1CCCN(S(=O)(=O)c2ccc(-c3ccc(=O)[nH]n3)o2)C1 (stereo not drawn)	inactive	
O=C(COC(=O)CNC(=O)C1CCCCC1)Nc1cccc(F)c1	inactive	
CCC(=O)c1ccc(OC(=O)/C=C/c2cc(OC)c(OC)c(OC)c2)cc1	inactive	

— PubChem BioAssay AID504834 (National Center for Advancing Translational Sciences (NCATS), 2011)
